According to PubChem BioAssay (NCI):
Compounds without any hit were thinned out: in the full panel of roughly 83,000, 20% have a hit.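 A percent growth of 40 corresponds to 60% growth inhibition; 0 means no net growth; -100 means all cells died. Active threshold: below 10.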 Activity calls are given as the source filed them.

Tests used:
Assay in all cases: NCI-60 one-dose screen, 48 h (100 = growth as untreated, 0 = no growth, -100 = all killed)
Conditions in all cases: 10 µM unless noted
HCT-15 colon = system: HCT-15 colon
HT29 colon = system: HT29 colon
SNB-75 CNS = system: SNB-75 CNS
SNB-19 CNS = system: SNB-19 CNS
U251 CNS = system: U251 CNS
PC-3 prostate = system: PC-3 prostate
UACC-62 melanoma = system: UACC-62 melanoma
LOX IMVI melanoma = system: LOX IMVI melanoma
SK-MEL-28 melanoma = system: SK-MEL-28 melanoma

Measured: growth

O=CNc1ccc2c(c1)Cc1cccc(NC=O)c1-2
inactive: HCT-15 colon 91.8% | HT29 colon 96.2% | SNB-75 CNS 90.7% | SNB-19 CNS 102% | U251 CNS 95.1% | PC-3 prostate 95.2% | UACC-62 melanoma 72.1% | LOX IMVI melanoma 90.5% | SK-MEL-28 melanoma 112%

CN1C(=O)C2(SCC(C(=O)NCc3ccccc3)N2C(=O)C2CCCCC2)c2ccccc21 (stereo not drawn)
inactive: HCT-15 colon 99.2% | HT29 colon 102% | SNB-75 CNS 47.2% | SNB-19 CNS 98.5% | U251 CNS 98.3% | PC-3 prostate 82.8% | UACC-62 melanoma 93.4% | LOX IMVI melanoma 91.6% | SK-MEL-28 melanoma 113%

COc1ccc(/C=C\c2cc(OC)c(OC)c(OC)c2)cc1OC(=O)c1cccc(Cn2cc(CCOC(=O)[C@H](N)Cc3cn(C)c4ccccc34)nn2)c1
active: HT29 colon 8.6%
inactive: HCT-15 colon 12.4% | SNB-75 CNS 22.9% | SNB-19 CNS 31.2% | U251 CNS 19.2% | PC-3 prostate 18.8% | UACC-62 melanoma 42.7% | LOX IMVI melanoma 22.3% | SK-MEL-28 melanoma 63.1%

CN1CCN(c2nc(NCCCCNc3ccnc4cc(Cl)ccc34)c3ccccc3n2)CC1
inactive: HCT-15 colon 37.4% | SNB-75 CNS 76.9% | SNB-19 CNS 53.5% | PC-3 prostate 66.3% | UACC-62 melanoma 63.9%
active: HT29 colon 4.42% | U251 CNS 2.52% | LOX IMVI melanoma 2.66% | SK-MEL-28 melanoma -0.901%

CNC(=O)c1cc(Oc2ccc(NC(=O)Nc3ccc(Cl)c(SC)c3)c(F)c2)ccn1
inactive: HCT-15 colon 50% | HT29 colon 30% | SNB-75 CNS 71% | SNB-19 CNS 75% | U251 CNS 56% | PC-3 prostate 34.2% | UACC-62 melanoma 28% | LOX IMVI melanoma 37.7% | SK-MEL-28 melanoma 56.7%

CCOc1cc2ncc(C#N)c(Nc3ccc(OCc4cccc(F)c4)c(Cl)c3)c2cc1NC(=O)CCCCC1CCSS1 (stereo not drawn)
inactive: HCT-15 colon 97% | HT29 colon 86.8% | SNB-75 CNS 97.8% | SNB-19 CNS 105% | U251 CNS 82.5% | PC-3 prostate 83.9% | UACC-62 melanoma 89% | LOX IMVI melanoma 79.5% | SK-MEL-28 melanoma 101%

O=C(Nc1ccc(Cl)cc1)c1cc2cc(F)ccc2cc1O
inactive: HCT-15 colon 13.1% | HT29 colon 72.5% | SNB-75 CNS 18.7% | SNB-19 CNS 21.3% | UACC-62 melanoma 10.9% | LOX IMVI melanoma 17.8% | SK-MEL-28 melanoma 12.1%
active: U251 CNS 5.79% | PC-3 prostate 9.4%
